LMP1 NFkB inh: reduces LMP1-driven NF-kappaB luciferase signal | LMP1-induced NF-kappaB luciferase reporter cells, luminescence | inhibition, % at 12.5 µM | 350,000 compounds, 0.69% hits | AID 504558; in the data active = inhibition above about 41%;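 also: 0% = neutral control wells and 100% = reference inhibitor control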
TROY signal inh: blocks TROY-dependent signaling in reporter cells | 360,000 compounds, 0.98% hits | Q293 LMP1-TROYcd NF-kB luciferase reporter, 4 h | inhibition, % at 10 µM;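 active = compounds whose plate-normalised and pattern-corrected inhibition of the luciferase reporter signal at the single screening dose is 50% or more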
Shn3 inh set2: inhibitors of Schnurri-3 3'UTR reporter in osteoblasts | 360,000 compounds, 0.52% hits | Clone20 osteoblast Shn3 3'UTR firefly luciferase, 24 h | AID 588674 | inhibition, % at 12.5 µM;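 active = mean inhibition of at least 75% with every replicate also reaching 75%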;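 also: 0% = median of neutral control wells and 100% = pilot-screen positive control compound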
TWEAK-Fn14 inh: inhibitors of TWEAK-Fn14 interaction signaling; TWEAK-stimulated Fn14 reporter cells, luciferase luminescence, 8 h; inhibition, % at 10 µM; 360,000 compounds, 2% hits; AID 1159606; in the data active = inhibition above about 50%
MITF TRPM1 inh: inhibitors of MITF-driven TRPM1 promoter in melanoma cells. SK-MEL-5 TRPM1 promoter luciferase, 24 h. inhibition, % at 12.5 µM. 330,000 compounds, 0.83% hits. AID 488899;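 active = mean inhibition across replicates of 60% or more, whatever share of single replicates reaches that level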
HIF-2a block: blocks HIF-2a reporter activity; inhibition, % at 18.8 µM; 786-0 RCC cells HIF-2a reporter, luciferase luminescence, overnight; AID 624352; 360,000 compounds, 0.72% hits;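 active = inhibition of the luminescence signal of 40% or more relative to plate controls, in a single-dose primary screen at 18.75 µM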
Numbers without * were called inactive; nt = not tested or not shown. This is a sample that favours compounds with a hit; in the whole collection about 3.4% have one here.

SMILES	LMP1 NFkB inh	TROY signal inh	Shn3 inh set2	TWEAK-Fn14 inh	MITF TRPM1 inh	HIF-2a block
CC(=O)Nc1sc(N/N=C/c2ccccc2)nc1-c1ccc(C)cc1	-1	-48	-13	18	-43	-77
C=CCn1c(SCC(=O)c2[nH]c(C)c(C(=O)OC)c2C)nc2scc(-c3ccc(OC)c(OC)c3)c2c1=O	3	-4	84	-15	105*	12
COCCN(C(=O)COC(=O)c1cc2c(s1)CCCC2)c1c(N)n(Cc2ccccc2)c(=O)[nH]c1=O	9	5	-3	-7	12	4
CC(C)=CCc1c(O)ccc2c1OC(c1ccc(O)c(O)c1)CC2=O (centres undefined)	-8	42	22	75*	71*	12
COc1cccc(/C=C2\SC(=S)N(CCCC(=O)N(CCO)c3ccccc3)C2=O)c1	19	45	-10	28	11	86*
O=C(Nc1cccc(F)c1)c1ccc(-c2cccnc2)c2ccoc12	nt	40	-18	77*	nt	-29
C/C(=N\NC(=O)COc1ccccc1-c1ccccc1)c1ccc(O)cc1O	30	24	92*	6	13	21
C/C(=N\OC(=O)Nc1ccc(Cl)cc1)c1ccc(F)c(F)c1	-10	-35	-2	-29	-25	-121
Cc1ccc(C(=O)c2no[n+]([O-])c2C(=O)c2ccc(C)cc2)cc1	1	-9	20	53*	79*	-40
CCC(C)NC(=O)c1ccc2c(Cl)c3c(nc2c1)CCC3 (centres undefined)	-8	-62	-82	-6	-53	-331
Cc1ccc([C@H]2N[C@]3(CCCN(CC4CCCCC4)C3=O)[C@H]3C(=O)N(C)C(=O)[C@@H]23)cc1	-7	-3	-1	11	nt	1
O=C(/C=C/c1ccccc1)c1ccccc1	0	-22	-54	-6	-22	-62
O=C(COc1ccccc1[N+](=O)[O-])Nc1cccnc1	-13	-21	-58	-28	-54	-262
Cc1occc1-c1nc(-c2ccccn2)no1	14	3	2	62*	17	-62
CCOC(=O)N1CCC(Nc2ncnc3c2cnn3-c2ccc(Cl)cc2)CC1	-3	50*	-7	49	-14	-85
CCN1C(=O)c2cccc3c(S(=O)(=O)N(C(=O)c4cccnc4)c4ccc(OC)cc4)ccc1c23	0	33	33	62*	18	9
O=C(O)c1ccc2ncsc2c1	-28	-3	-5	-7	-11	-30
Cc1cccc(C)c1NC(=O)CSC(=O)c1sc2ccccc2c1Cl	8	59*	-6	33	19	2
COc1ccc(-c2c(C)nc3c(-c4ccsc4)cnn3c2N)cc1	-30	57*	-25	32	-85	-188
CCOC(=O)/C(=C\c1cccc(O)c1)c1nc2sc(C)c(C)c2c(=O)[nH]1	3	37	36	101*	25	95*
O=C(CSc1ccccn1)Nc1cccc(S(=O)(=O)N2CCCC2)c1	3	-10	20	14	-3	-1
CC(C)(C)OC(=O)N1CCCC1C(=O)NCCc1ccccc1 (centres undefined)	-5	nt	-7	79*	-13	-2
CN(N=O)c1ccc(C=C2C=Cc3ccccc32)cc1	-16	1	-1	22	-75	-282
COc1ccccc1C(=O)N/C(=C\c1cn(C)c2ccccc12)C(=O)NCCCn1ccnc1	-1	2	-12	-5	23	20
CC(=O)OCC(=O)Nc1ccc(Cl)cc1Cl	35	nt	11	54*	1	4
SMILES	LMP1 NFkB inh	TROY signal inh	Shn3 inh set2	TWEAK-Fn14 inh	MITF TRPM1 inh	HIF-2a block
OCc1cccc(-c2cnc3c(Nc4cccc(OC(F)(F)C(F)F)c4)nccn23)c1	nt	42	14	57*	nt	-247
O=C(CN1C(=O)c2ccccc2C1=O)c1ccccc1	1	-8	-15	-1	-20	-24
CCOC(=O)N1CCN(C(=O)C2CC(=O)N(Cc3ccc(OC)cc3)C2)CC1 (centres undefined)	-3	nt	-4	72*	11	6
O=C1/C(=C/c2ccccc2Cl)SC(=S)N1CCC(=O)N1CCCCC1CCO (centres undefined)	1	1	-48	4	9	20
COC(=O)c1cccc(NC(=O)c2onc3c2CCCC3)c1	-1	-77	-26	5	-20	-101
Cc1[nH]c(=O)[nH]c(=O)c1NC(=O)CSc1ncccc1-c1nc2ccccc2[nH]1	15	54*	-8	44	2	-52
O=C(/C=C/c1ccc([N+](=O)[O-])cc1)N(c1ccccn1)C1CCCCC1	-2	18	-8	-12	-13	7
CCOC(=O)Cc1csc(N/N=C/c2ccc(Cl)cc2)n1	49*	-50	23	3	7	35
O=Cc1ccc(-c2c(-c3ccccc3)oc3c2C(OCCCCO)CCC3)o1 (centres undefined)	nt	-5	nt	25	nt	-6
COc1cc(/C=C/c2noc(-c3ccccc3O)n2)cc(OC)c1OC	8	-33	-27	-59	-85	-88
CC(OC(=O)/C(C#N)=C/c1ccc(N(C)C)cc1)C(=O)N(C)Cc1ccccc1 (centres undefined)	-3	5	-18	29	-12	-185
C[C@H](O)[C@@H]1CN2CCc3c([nH]c4ccc(-c5ccc6c(c5)OCO6)cc34)[C@@H]2C[C@@H]1N(C)C(=O)Nc1ccc(F)cc1	5	-4	22	3	nt	-8
COc1ccccc1/C=C1/C(=O)N(c2ccccc2)N=C1C	5	-10	15	2	13	45*
COc1ccc2c(C#CCCO)c(-c3ccc(S(C)(=O)=O)cc3)sc2c1	-60	-44	-9	-27	-2	10
CCN(CC)c1ccc(/C=C2/SC(=O)N(C(C)C)C2=O)o1	0	2	96*	26	9	24
Cc1ccc(-c2nc3ccccc3s2)cc1S(=O)(=O)N1CCCC1	-10	-2	1	3	-51	-259
O=C(/C=C/Nc1ccccc1F)c1cccs1	13	-14	-64	64*	12	-25
O=C1/C(=C\c2ccccc2)SC(=S)N1CCC(=O)N1CCCCC1CCO (centres undefined)	-5	20	-74	0	-12	2
Cc1ccc2cc(CN(C(=O)c3ccco3)c3ccccc3)c(=O)[nH]c2c1	5	12	-5	-38	-5	-59
CC(/C=N\NC(=O)c1ccc2c(c1)OCO2)c1ccccc1 (centres undefined)	-16	-68	7	1	3	-26
CC(=O)Nc1nnc([N+](=O)[O-])s1	5	6	0	16	nt	14

Source: PubChem BioAssay
